# Data taken from PubChem BioAssay AID651791 (National Center for Advancing Translational Sciences (NCATS), 2012).
# Results filed as inconclusive are left out. The source made the active and inactive calls. Calls follow the shape of the dose curve; as a rule, active = well fitted inhibition curve with a large enough effect; inconclusive = small, poorly fitted or top-dose-only effect; inactive = no such curve, though single readings can be large or run the other way.
# Experiment: InCell qHTS Assay for Inhibitors of the mTORC1 Signaling Pathway in MEF (Tsc2-/-, p53-/-) Cells: Hit Validation; also: nearly all actives have a fitted effect of over 75% in size
# Details: phospho-rpS6 immunofluorescence, 24 h; activity change, negative = inhibition: at 38.3 µM (top of the series)
# Text: The mammalian target of rapamycin (mTOR) is an intracellular serine/threonine kinase Aberrant regulation of mTOR signaling plays a causative role in a number of human diseases, including cancer, benign tumors such as lymphangioleiomyomatosis (LAM) and Tuberous Sclerosis Complex (TSC), and metabolic diseases such as diabetes and obesity. This project aims to identify inhibitors of ribosomal protein S6 (rpS6) phosphorylation. The phosphorylation of rpS6 is a key event downstream of mTOR activation. The assay uses a phospho-specific antibody of phospho-rpS6 to detect inhibitors of mTOR activation. Mutations in the Tsc1 and Tsc2 genes are the underlying genetic lesions responsible for TSC, causing constitutive activation of the mTORC1 pathway and leading to profound effects on cell metabolism. Aberrant metabolism in cancer has recently received significant attention as a target to develop therapeutic agents in the treatment of cancer.1 As Tsc2-/- cells have lost the ability to respond to energy and growth factor deprivation, these cells are unable to properly down regulate cellular biosynthetic processes in response to metabolic stress, and are thus extremely sensitive to glucose deprivation-induced death.2 A central goal of this project is to explore the unique cell survival and metabolic properties of cells with Tsc1 or Tsc2 by screening for compounds that selectively target the Tsc2-/- MEFs by screening both Tsc2-/- and WT MEF cell lines. We hope to better understand these aspects of TSC physiology in order to exploit them for therapeutic benefit. NIH Molecular Libraries Probe Production Centers Network [MLPCN] NIH Chemical Genomics Center [NCGC] MLPCN Grant: NS059428 Assay Submitter (PI): Blenis, John; Harvard University
# For quantitative high throughput analysis of mTORC1 signaling, we developed a cell-based assay for immuno-fluorescence based detection of rpS6 phosphorylation on the Acumen Explorer that will be used a platform for the primary small molecule screen. Mouse embryonic fibroblasts (MEFs) are cultured in 1536-well plates using DMEM + 10% FBS. Twenty-four hrs after plating, test compounds (solubilized in DMSO) are delivered and incubated with the cells for 24 hrs at 37 degree Celsius. Following the incubation, media with compound is aspirated and the cells are fixed in 4% paraformaldehyde (PFA) containing PBS + 0.2% TX-100. Next, PFA is aspirated, cells are washed two times with PBS plus 0.2% TX-100 and the cells are blocked for 1 hr at room temperature (blocking buffer: LiCOR Blocking Buffer plus 0.2% TX-100). This is followed by aspiration and staining with Alexa-488 conjugated-phospho-rpS6 Ser235/236 antibody for 2 hours at room temperature (Cell Signaling Technology # 4803, 1:50 dilution in blocking buffer). Cells are washed two times with PBS plus 0.2% TX-100, and stained with 10 uM propidium iodide (PI) for 20-25 minutes for cell number measurement (1:500 dilution of Hoescht staining is also added for IN Cell imaging). The plates are scanned on the Acumen Explorer laser scanning instrument (TTP Labtech) using the 488nm laser for simultaneous excitation of the Alexa-488 and PI. The fluorescence emission from the Alexa-488 conjugated rpS6 phospho-235/236 antibody staining is selected using a […] band pass filter. Fluorescence emission from the PI stain is selected using a 575-640 nm band pass filter. The normalized phospho-S6 staining is calculated as the ratio of the integrated Alexa 488 intensity divided by the integrated PI intensity for the single concentration rapamycin control (7.5 nM) and DMSO columns. […] Inhibition of the pathway is defined based on the normalized phospho-S6 intensity in rapamycin treated cells. […]
# Potency is read from the fitted curve at half-maximal effect.
Structure (SMILES),"activity change, negative = inhibition",Potency
CCN(CC)CCSc1nc2ccccc2c(=O)n1-c1ccc(Cl)cc1,-100%,–
Cc1ccc(-n2c(/C=C/c3ccc(Br)s3)nc3ccccc3c2=O)cc1C,-100%,–
CCOc1ccc(CN(CCc2ccc3c(c2)OCO3)Cc2ccc(C)cc2)cc1,-100%,–
O=C(Nc1ccon1)c1cccn(Cc2cccc(Cl)c2)c1=O,-100%,–
Cc1ccccc1-n1c(/C=C/c2ccccc2F)nc2ccccc2c1=O,-100%,–
COc1ccc2nc(NC(=O)c3nc(S(=O)(=O)Cc4cccc(C)c4)ncc3Cl)sc2c1,–,18.5 µM (active)
Cc1ccccc1-c1nc(CN2C(=O)CN=C(c3ccccc3)c3ccccc32)c(C)o1,-100%,–
Cc1ccccc1-n1c(/C=C/c2c(C)[nH]c3ccccc23)nc2ccccc2c1=O,-100%,–
CCN(CC)C(=O)c1ccc(NC(=O)CCn2nc(-c3ccc(C)cc3)c3ccccc3c2=O)cc1,-100%,–
CCOc1ccc(NC(=O)CSc2oc(-c3ccccc3)nc2S(=O)(=O)c2ccc(Cl)cc2)cc1,–,3.69 µM (active)
